# What was measured:
# Coatomer subunit gamma-1 = Coatomer subunit gamma-1 (UniProt Q9Y678); experiment: cross-linking mass spectrometry
# [1] = molecular target: T-complex protein 1 subunit delta (UniProt P50991); experiment: co-fractionation; cross-linking mass spectrometry
# Protein S100-A10 = Protein S100-A10 (UniProt P60903); experiment: cross-link between two proteins; cross-linking mass spectrometry
# [2] = molecular target: Phosphoglycerate kinase 2 (UniProt P07205); experiment: co-fractionation; co-fractionation; cross-linking mass spectrometry
# Phosphoglycerate kinase 2, sequence (P07205 whole entry): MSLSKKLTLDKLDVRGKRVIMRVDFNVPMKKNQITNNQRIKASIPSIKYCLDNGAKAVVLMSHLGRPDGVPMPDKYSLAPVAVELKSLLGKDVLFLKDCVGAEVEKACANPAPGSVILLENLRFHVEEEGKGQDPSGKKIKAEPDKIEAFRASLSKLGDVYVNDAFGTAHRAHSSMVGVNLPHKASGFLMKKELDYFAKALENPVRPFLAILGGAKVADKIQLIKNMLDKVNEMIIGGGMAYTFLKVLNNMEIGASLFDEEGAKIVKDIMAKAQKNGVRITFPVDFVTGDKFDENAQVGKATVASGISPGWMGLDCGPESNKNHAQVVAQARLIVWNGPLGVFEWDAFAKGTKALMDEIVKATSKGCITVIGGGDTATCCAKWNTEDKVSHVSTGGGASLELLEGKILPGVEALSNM
# [3] = molecular target: 26S proteasome non-ATPase regulatory subunit 5 (UniProt Q16401); experiment: cross-link between two proteins; cross-linking mass spectrometry; two-hybrid or complementation screen
# 26S proteasome non-ATPase regulatory subunit 5, sequence (Q16401 whole entry): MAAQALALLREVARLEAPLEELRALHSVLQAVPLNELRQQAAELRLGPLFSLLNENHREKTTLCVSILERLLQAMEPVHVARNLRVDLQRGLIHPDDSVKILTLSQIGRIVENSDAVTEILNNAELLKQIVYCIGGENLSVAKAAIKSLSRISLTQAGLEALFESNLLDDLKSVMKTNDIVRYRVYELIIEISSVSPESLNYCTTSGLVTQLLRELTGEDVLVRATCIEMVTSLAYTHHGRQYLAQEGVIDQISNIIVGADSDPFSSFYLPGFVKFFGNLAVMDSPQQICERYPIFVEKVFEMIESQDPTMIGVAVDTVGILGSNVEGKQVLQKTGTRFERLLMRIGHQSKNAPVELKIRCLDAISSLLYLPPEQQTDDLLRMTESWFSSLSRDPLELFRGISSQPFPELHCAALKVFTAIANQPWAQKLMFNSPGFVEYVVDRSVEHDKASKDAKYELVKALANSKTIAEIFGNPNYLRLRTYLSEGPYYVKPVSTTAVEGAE
# Coatomer subunit gamma-1, sequence (Q9Y678 whole entry): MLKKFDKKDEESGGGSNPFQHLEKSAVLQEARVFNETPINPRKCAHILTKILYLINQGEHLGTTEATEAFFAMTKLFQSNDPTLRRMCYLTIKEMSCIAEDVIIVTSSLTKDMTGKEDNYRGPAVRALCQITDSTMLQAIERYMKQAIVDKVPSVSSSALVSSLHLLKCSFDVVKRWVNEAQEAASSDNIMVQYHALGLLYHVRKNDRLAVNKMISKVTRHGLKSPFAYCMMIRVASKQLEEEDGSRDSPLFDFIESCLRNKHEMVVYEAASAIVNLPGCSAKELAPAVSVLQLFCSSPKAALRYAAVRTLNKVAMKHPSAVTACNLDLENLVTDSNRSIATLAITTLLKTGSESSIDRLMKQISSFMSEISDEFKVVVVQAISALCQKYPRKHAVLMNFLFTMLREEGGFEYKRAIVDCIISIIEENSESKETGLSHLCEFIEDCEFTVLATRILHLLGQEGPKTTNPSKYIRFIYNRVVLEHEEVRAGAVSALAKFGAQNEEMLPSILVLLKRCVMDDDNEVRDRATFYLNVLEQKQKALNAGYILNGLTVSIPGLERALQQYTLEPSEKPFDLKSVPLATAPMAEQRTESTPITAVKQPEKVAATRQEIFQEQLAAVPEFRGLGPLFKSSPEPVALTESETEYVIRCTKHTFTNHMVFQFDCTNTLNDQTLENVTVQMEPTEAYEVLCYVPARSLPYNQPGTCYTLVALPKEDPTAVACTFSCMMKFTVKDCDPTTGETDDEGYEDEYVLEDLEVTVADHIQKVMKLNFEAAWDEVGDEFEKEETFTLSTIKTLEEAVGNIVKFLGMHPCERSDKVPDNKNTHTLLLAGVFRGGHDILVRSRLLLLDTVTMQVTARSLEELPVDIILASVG
# T-complex protein 1 subunit delta, sequence (P50991 whole entry, stated change not applied, one chain of several): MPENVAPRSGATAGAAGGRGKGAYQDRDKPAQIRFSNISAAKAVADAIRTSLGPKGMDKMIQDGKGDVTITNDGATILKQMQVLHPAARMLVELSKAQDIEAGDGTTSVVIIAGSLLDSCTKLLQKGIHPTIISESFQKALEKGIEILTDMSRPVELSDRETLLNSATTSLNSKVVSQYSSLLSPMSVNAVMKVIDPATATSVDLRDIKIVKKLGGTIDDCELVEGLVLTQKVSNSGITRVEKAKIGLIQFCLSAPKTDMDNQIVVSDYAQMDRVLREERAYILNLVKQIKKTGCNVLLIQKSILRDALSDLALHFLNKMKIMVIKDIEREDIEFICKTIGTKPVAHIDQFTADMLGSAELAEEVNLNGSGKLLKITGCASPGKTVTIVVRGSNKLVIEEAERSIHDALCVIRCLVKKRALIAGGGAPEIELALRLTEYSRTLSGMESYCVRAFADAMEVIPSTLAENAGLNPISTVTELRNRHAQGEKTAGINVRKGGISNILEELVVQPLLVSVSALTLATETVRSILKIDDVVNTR
# Protein S100-A10, sequence (P60903 whole entry): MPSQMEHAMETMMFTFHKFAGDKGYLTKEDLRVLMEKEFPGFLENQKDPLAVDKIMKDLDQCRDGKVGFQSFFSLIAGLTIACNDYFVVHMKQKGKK
substance,measurement,setting,value
"Coatomer subunit beta, P53618",listed as a hit,Coatomer subunit gamma-1,yes
"T-complex protein 1 subunit gamma, P49368",listed as a hit,[1],yes
"Putative annexin A2-like protein, A6NMY6",listed as a hit,Protein S100-A10,yes
"Phosphoglycerate kinase 1, P00558",listed as a hit,[2],yes
"26S proteasome regulatory subunit 7, P35998",listed as a hit,[3],yes
